From PubChem BioAssay (EPA / NIEHS)
Active and inactive are the calls of the source. The calls were made as follows: active = hit-call score of the fitted dose curve at least 0.9, where 1 is the maximum; inactive = score below 0.9.

Read-out: Plasminogen activator inhibitor-1 (PAI1), SERPINE1 (gene 5054)
Test: BSK_hDFCGF_PAI1: BioMAP Diversity Plus: hDFCGF Assay for Plasminogen activator inhibitor-1 (PAI1) Biomarker Activity (AID 2283066)
Conditions: primary human foreskin fibroblasts; actives raise or lower the signal
How it was run: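 Fibroblasts from human foreskin were treated with test chemical. After 24 h, PAI-1 was measured by ELISA. Activity was fitted in both directions relative to DMSO.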

Row | SMILES | outcome | AC50
1 | C[Si](C)(C)C(F)(F)C(F)(F)C(F)(F)F | inactive | 
2 | O=C(NO)C1(NS(=O)(=O)c2ccc(Oc3ccc(F)cc3)cc2)CCOCC1 | inactive | 
3 | O=C1CN(N=Cc2ccc([N+](=O)[O-])o2)C(=O)N1 | inactive | 
4 | OC(Cn1cncn1)(Cn1cncn1)c1ccc(F)cc1F | inactive | 
5 | O=S(=O)(O)CCC(F)(F)C(F)(F)C(F)(F)C(F)(F)C(F)(F)C(F)(F)F | inactive | 
6 | OC(CCl)CCl | inactive | 
7 | OCc1ccccc1 | inactive | 
8 | c1ccc(C(O[C@@H]2CCCN(CCc3ccc4c(c3)OCO4)C2)c2ccccc2)cc1 |  | 20 µM (active)
9 | O=C(Cl)C(F)(F)C(F)(F)C(F)(F)C(=O)Cl | inactive | 
10 | CCCCCCCC/C=C\CCCCCCCC(=O)OC[C@@H](O)[C@H]1OC[C@H](O)[C@H]1O | inactive | 
11 | CCCCCCCCN(C)C | inactive | 
12 | COS(C)(=O)=O | inactive | 
13 | CCCc1ccccc1 | inactive | 
14 | COc1cc2c(c(OC)c1OC)-c1ccc(OC)c(=O)cc1[C@@H](NC(C)=O)CC2 | inactive | 
15 | COCc1nnc(-c2ccc[n+]([O-])c2)n1-c1c(Cl)c(Cl)cc2[nH]c(=O)c(=O)[nH]c12 | inactive | 
16 | CNC(C)=O | inactive | 
17 | CCCCOC(=O)c1ccccc1 | inactive | 
18 | OC[C@H]1O[C@@H]2O[C@H]3[C@H](O)[C@@H](O)[C@@H](O[C@H]4[C@H](O)[C@@H](O)[C@@H](O[C@H]5[C@H](O)[C@@H](O)[C@@H](O[C@H]6[C@H](O)[C@@H](O)[C@@H](O[C@H]7[C@H](O)[C@@H](O)[C@@H](O[C@H]1[C@H](O)[C@H]2O)O[C@@H]7CO)O[C@@H]6CO)O[C@@H]5CO)O[C@@H]4CO)O[C@@H]3CO | inactive | 
19 | O=C(O)[C@H](O)[C@@H](O)C(=O)O | inactive | 
20 | FC(F)(F)COC(OCC(F)(F)F)OCC(F)(F)F | inactive | 
21 | OCCNCCO | inactive | 
22 | Cn1cc[nH]c1=S | inactive | 
23 | O=C(O)c1cccc(C(=O)O)c1 | inactive | 
24 | CCCCCCCC1CCC(=O)O1 (stereo unspecified) | inactive | 
25 | c1ccc2ncccc2c1 | inactive | 
26 | OC(O)(C(F)C(O)(O)C(F)(F)F)C(F)(F)F | inactive | 
27 | CCc1ccc(O)c(C(C)(C)C)c1 |  | 28.1 µM (active)

Read-out: Intercellular Adhesion Molecule 1 (ICAM1), ICAM1 (gene 3383)
Test: BSK_KF3CT_ICAM1: BioMAP Diversity Plus: KF3CT Assay for Intercellular Adhesion Molecule 1 (ICAM1) Biomarker Activity (AID 2283067)
Conditions: primary human keratinocytes with fibroblasts; actives raise or lower the signal
How it was run: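 Dose the keratinocyte/fibroblast co-culture, wait 24 h, measure ICAM-1 by ELISA, then fit increases or decreases against DMSO. Cytotoxicity is checked in parallel cultures by SRB total-protein staining.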

Row | SMILES | outcome | AC50
28 | C[Si](C)(C)C(F)(F)C(F)(F)C(F)(F)F | inactive | 
29 | O=C(NO)C1(NS(=O)(=O)c2ccc(Oc3ccc(F)cc3)cc2)CCOCC1 | inactive | 
30 | O=C1CN(N=Cc2ccc([N+](=O)[O-])o2)C(=O)N1 | inactive | 
31 | OC(Cn1cncn1)(Cn1cncn1)c1ccc(F)cc1F | inactive | 
32 | O=S(=O)(O)CCC(F)(F)C(F)(F)C(F)(F)C(F)(F)C(F)(F)C(F)(F)F | inactive | 
33 | OC(CCl)CCl | inactive | 
34 | OCc1ccccc1 | inactive | 
35 | c1ccc(C(O[C@@H]2CCCN(CCc3ccc4c(c3)OCO4)C2)c2ccccc2)cc1 | inactive | 
36 | O=C(Cl)C(F)(F)C(F)(F)C(F)(F)C(=O)Cl | inactive | 
37 | CCCCCCCC/C=C\CCCCCCCC(=O)OC[C@@H](O)[C@H]1OC[C@H](O)[C@H]1O | inactive | 
38 | CCCCCCCCN(C)C | inactive | 
39 | COS(C)(=O)=O | inactive | 
40 | CCCc1ccccc1 | inactive | 
41 | COc1cc2c(c(OC)c1OC)-c1ccc(OC)c(=O)cc1[C@@H](NC(C)=O)CC2 | inactive | 
42 | COCc1nnc(-c2ccc[n+]([O-])c2)n1-c1c(Cl)c(Cl)cc2[nH]c(=O)c(=O)[nH]c12 | inactive | 
43 | CNC(C)=O | inactive | 
44 | CCCCOC(=O)c1ccccc1 | inactive | 
45 | OC[C@H]1O[C@@H]2O[C@H]3[C@H](O)[C@@H](O)[C@@H](O[C@H]4[C@H](O)[C@@H](O)[C@@H](O[C@H]5[C@H](O)[C@@H](O)[C@@H](O[C@H]6[C@H](O)[C@@H](O)[C@@H](O[C@H]7[C@H](O)[C@@H](O)[C@@H](O[C@H]1[C@H](O)[C@H]2O)O[C@@H]7CO)O[C@@H]6CO)O[C@@H]5CO)O[C@@H]4CO)O[C@@H]3CO | inactive | 
46 | O=C(O)[C@H](O)[C@@H](O)C(=O)O | inactive | 
47 | FC(F)(F)COC(OCC(F)(F)F)OCC(F)(F)F | inactive | 
48 | OCCNCCO | inactive | 
49 | Cn1cc[nH]c1=S | inactive | 
50 | O=C(O)c1cccc(C(=O)O)c1 | inactive | 
51 | CCCCCCCC1CCC(=O)O1 (stereo unspecified) | inactive | 
52 | c1ccc2ncccc2c1 | inactive | 
53 | OC(O)(C(F)C(O)(O)C(F)(F)F)C(F)(F)F | inactive | 
54 | CCc1ccc(O)c(C(C)(C)C)c1 |  | 31.2 µM (active)

Read-out: Interferon-gamma inducible Protein 10 (IP10), CXCL10 (gene 3627)
Test: BSK_KF3CT_IP10: BioMAP Diversity Plus: KF3CT Assay for Interferon-gamma inducible Protein 10 (IP10) Biomarker Activity (AID 2283068)
Conditions: primary human keratinocytes with fibroblasts; actives raise or lower the signal
How it was run: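 KF3CT co-culture (keratinocytes + foreskin fibroblasts), 24 h compound, IP-10 by ELISA; bidirectional fit vs DMSO baseline.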

Row | SMILES | outcome | AC50
55 | C[Si](C)(C)C(F)(F)C(F)(F)C(F)(F)F | inactive | 
56 | O=C(NO)C1(NS(=O)(=O)c2ccc(Oc3ccc(F)cc3)cc2)CCOCC1 | inactive | 
57 | O=C1CN(N=Cc2ccc([N+](=O)[O-])o2)C(=O)N1 | inactive | 
58 | OC(Cn1cncn1)(Cn1cncn1)c1ccc(F)cc1F | inactive | 
59 | O=S(=O)(O)CCC(F)(F)C(F)(F)C(F)(F)C(F)(F)C(F)(F)C(F)(F)F | inactive | 
60 | OC(CCl)CCl | inactive | 
61 | OCc1ccccc1 | inactive | 
62 | c1ccc(C(O[C@@H]2CCCN(CCc3ccc4c(c3)OCO4)C2)c2ccccc2)cc1 | inactive | 
63 | O=C(Cl)C(F)(F)C(F)(F)C(F)(F)C(=O)Cl | inactive | 
64 | CCCCCCCC/C=C\CCCCCCCC(=O)OC[C@@H](O)[C@H]1OC[C@H](O)[C@H]1O | inactive | 
65 | CCCCCCCCN(C)C | inactive | 
66 | COS(C)(=O)=O | inactive | 
67 | CCCc1ccccc1 | inactive | 
68 | COc1cc2c(c(OC)c1OC)-c1ccc(OC)c(=O)cc1[C@@H](NC(C)=O)CC2 | inactive | 
69 | COCc1nnc(-c2ccc[n+]([O-])c2)n1-c1c(Cl)c(Cl)cc2[nH]c(=O)c(=O)[nH]c12 | inactive | 
70 | CNC(C)=O | inactive | 
71 | CCCCOC(=O)c1ccccc1 | inactive | 
72 | OC[C@H]1O[C@@H]2O[C@H]3[C@H](O)[C@@H](O)[C@@H](O[C@H]4[C@H](O)[C@@H](O)[C@@H](O[C@H]5[C@H](O)[C@@H](O)[C@@H](O[C@H]6[C@H](O)[C@@H](O)[C@@H](O[C@H]7[C@H](O)[C@@H](O)[C@@H](O[C@H]1[C@H](O)[C@H]2O)O[C@@H]7CO)O[C@@H]6CO)O[C@@H]5CO)O[C@@H]4CO)O[C@@H]3CO | inactive | 
73 | O=C(O)[C@H](O)[C@@H](O)C(=O)O | inactive | 
74 | FC(F)(F)COC(OCC(F)(F)F)OCC(F)(F)F | inactive | 
75 | OCCNCCO | inactive | 
76 | Cn1cc[nH]c1=S | inactive | 
77 | O=C(O)c1cccc(C(=O)O)c1 | inactive | 
78 | CCCCCCCC1CCC(=O)O1 (stereo unspecified) | inactive | 
79 | c1ccc2ncccc2c1 | inactive | 
80 | OC(O)(C(F)C(O)(O)C(F)(F)F)C(F)(F)F | inactive | 
81 | CCc1ccc(O)c(C(C)(C)C)c1 |  | 36.8 µM (active)
